Data reported in PubChem BioAssay (NCI).
About 79,000 compounds went through this panel and 15% of them were active in at least one assay; those are over-represented in the sample as a whole. Unmarked numbers belong to inactive results. Activity calls are given as the source filed them. Rule as the data show it: active = growth inhibition above about 70%; inactive = the rest.

Columns and labels:
[1] = NCI Yeast Anticancer Drug Screen. Data for the rad50 strain (AID 155);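 also: 0% = growth of vehicle-only cultures of the same strain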; settings: S. cerevisiae rad50 strain growth inhibition, hits give high values; at 50.0 µM unless noted
In short: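 Inhibition values express reduced yeast growth in compound-treated cultures relative to vehicle-treated controls.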

[2] = NCI Yeast Anticancer Drug Screen. Data for the mec2-1 strain (AID 157); settings: S. cerevisiae mec2-1 strain, hits give high values; at 50.0 µM unless noted
In short: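 Cells of the genetically defined mec2-1 yeast strain are incubated with test compound. Inhibition of growth is calculated against vehicle-treated controls.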

[3] = NCI Yeast Anticancer Drug Screen. Data for the sgs1 mgt1 strain (AID 161);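 also: 0% = growth of cultures given vehicle only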; settings: S. cerevisiae sgs1 mgt1 strain, hits give high values; at 50.0 µM unless noted
In short: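 Test agents were incubated with a DNA-repair-mutant yeast strain. Growth was then read and compared against vehicle-treated controls.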

[4] = NCI Yeast Anticancer Drug Screen. Data for the cln2 rad14 strain (AID 165);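 also: 0% = growth equal to vehicle treated cultures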; settings: S. cerevisiae cln2 rad14 strain, hits give high values; at 50.0 µM unless noted
In short: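 The screen exposed genetically defined yeast (cln2 rad14) to test compounds and scored growth inhibition relative to vehicle-treated controls.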

[5] = NCI Yeast Anticancer Drug Screen. Data for the bub3 strain (AID 167); settings: S. cerevisiae bub3 mutant strain, hits give high values; at 50.0 µM unless noted
In short: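 Steps: expose the mutant yeast strain to compound; grow alongside vehicle-treated cultures; measure growth; express inhibition against the vehicle cultures.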

[6] = NCI Yeast Anticancer Drug Screen. Data for the mlh1 rad18 strain (AID 175); settings: S. cerevisiae mlh1 rad18 strain growth inhibition, hits give high values; at 50.0 µM unless noted
In short: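 Compound-treated yeast growth, normalised to vehicle controls. Strain bears defined DNA repair mutations.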

SMILES	growth inhibition [1]	growth inhibition [2]	growth inhibition [3]	growth inhibition [4]	growth inhibition [5]	growth inhibition [6]
NC(=S)Nc1ccc(-c2ccccc2)cc1	17.4%	25.9%	49.1%	-1.65%	22.8%	40.3%
O=C(C/C(CCC(=O)N(Cc1ccccc1)Cc1ccccc1)=N/Nc1ccc([N+](=O)[O-])cc1[N+](=O)[O-])c1ccccc1	42.9%	29.9%	60%	41.6%	1.05%	61.8%
N#Cc1cc2c(N)ncnc2nc1N1CCCC1	-43.7%	-61.8%	-13.3%	-2.25%	5.35%	-26.2%
CC(=O)OC1CCC2(C)C(C1)C(=O)OC1C2CCC2(C)C(C(C)CCCC(C)C)CCC12 (stereo not drawn)	27.4%	3.55%	2.75%	-12.7%	-3.85%	23.4%
Cc1[nH]c2c(C)ccc(C)c2c(=O)c1Br	-1.65%	10%	-1%	-16.7%	-1.7%	3.2%
O=C(CC1SC(=Nc2ccccc2Cl)NC1=O)Nc1ccc(Cl)cc1Cl (stereo not drawn)	-9.8%	-14.8%	-15.9%	17.7%	-6.55%	9.7%
CCCCCCCCCCCC[N+](C)(C)C(C)Cc1ccccc1 (stereo not drawn)	99.3% (active)	99.5% (active)	89.8% (active)	99.4% (active)	99.2% (active)	99.3% (active)
CCOC(=O)c1[nH]c(-c2[nH]c(-c3[nH]c(-c4[nH]c(C(=O)OCC)c(C)c4C(=O)OCC)c(C(=O)OCC)c3C)c(C)c2C(=O)OCC)c(C(=O)OCC)c1C	-24.7%	-16%	-21.3%	6.85%	-14.1%	-74%
COc1cc(OC)c(I)cc1Cl	-10.1%	-37.5%	4.55%	13.4%	-29.2%	-12.3%
CCCCCCCCCCCCCCCCCCCCCCCCCCO	-16.2%	-10.4%	-13.8%	-8.85%	-1.3%	-7.25%
CCCCCCCCCCCCCCCCCC(O)CCCCCCCCCCCCCCCCC	-16.9%	-8.45%	-7.75%	-47.2%	2.4%	-8.25%
COC(=O)C1CC2(CCC1=O)Cc1ccccc1C2=O (stereo not drawn)	-15.5%	-3.45%	28.5%	1.3%	-4.25%	-16.4%
O=C1C2=C(C(=O)C3=C1C1CCC3C1)C1CCC2C1	4.1%	-34.1%	-11.7%	-15.2%	-5.25%	0.7%
CC1Cn2c(Cc3ccccc3)nnc2S1 (stereo not drawn)	-15.2%	1.25%	5.45%	19.5%	-4.6%	-4.75%
OCC1OC(OC2C(CO)OC(O)C(O)C2O)C(O)C(O)C1O (stereo not drawn)	19.1%	14.9%	13.9%	13.3%	20.1%	13.7%
CCCCC(NC(=O)c1ccc2ccccc2n1)C(=O)O (stereo not drawn)	-0.35%	9%	1.5%	7.35%	-8.7%	20.2%
O=C(NNC(=O)c1ccc2ccccc2c1)c1ccc(Cl)cc1	-19.2%	-51%	-11%	3.55%	-13.6%	-9.75%
NC(=O)C(=CN1CC(=O)NC1=S)C(N)=O	-23.3%	-23.4%	-2.4%	9.85%	-9.05%	17.1%
